# Laboratory results published in PubChem BioAssay.
# Active and inactive are the calls of the source. How the calls were made is not given here.
# Test: inhibition of 3D7 malaria parasite growth – strain 3D7 (AID 2306);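 further: 0% = DMSO wells and 100% = chloroquine plus artemisinin control wells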
# Settings: P. falciparum 3D7 erythrocytic growth, LDH absorbance, 72 h; at 2 µM; active compounds read high
row,Compound,growth inhibition
1,CCN(CC)CCCNC(=O)/C(=C/C=C/c1cc2cc(Cl)c(Cl)cc2[nH]1)OC,84% (active)
2,O=C1OC2(CN1CC1CCN(Cc3ccc(-n4ccnc4)cc3)C1)c1ccccc1-c1ccccc12 (centres undefined),96% (active)
3,Cc1ccc(NC(=O)c2ccc3ncccc3c2)cc1OC1CCN(CCC(C)C)CC1,94% (active)
4,Nc1ncc(-c2ccc(F)cc2)cc1-c1nc2ccc(Cl)cc2[nH]1,99% (active)
5,N#Cc1ccccc1N1CCN(C2CCC(NC(=O)c3n[nH]c4cc(C(F)(F)F)ccc34)CC2)CC1 (centres undefined),84% (active)
6,Cc1ccc(NC(=O)N2CCN(CCCCCNC(=O)/C=C/c3ccc(Cl)c(Cl)c3)CC2)cc1C,94% (active)
7,Cc1nnc(NC(=O)c2cn(-c3ccccc3)nc2-c2ccccc2C)o1,93% (active)
8,CN1CCN(c2cc3c(cc2Cl)CCN3C(=O)Nc2ccc(NC(=O)c3ccc(C(F)(F)F)cc3)cc2)CC1,100% (active)
9,Cc1ccc(-c2ccc3c(c2)C=C(C(=O)NC2CCN(CCNC(=O)c4cccs4)CC2)CCC3)cc1,90% (active)
10,COC(=O)c1ccc(NC(=O)Nc2ccc(Cn3ncc(N4CCCNCC4)c(Cl)c3=O)cc2)cc1,83% (active)
11,CC1(C)N=C(N)N=C(N)N1OCCCOc1cc(Cl)cc(Cl)c1,95% (active)
12,O=C(Nc1ccc2ccccc2c1)c1ccc(CN2CCC(Cc3ccccc3)CC2)cc1,95% (active)
13,Cc1cc2c(cc1Cl)N(C(=O)Nc1cc(F)cc(-c3cncnc3)c1)CC2,96% (active)
14,COc1ccc(C2=CCN(c3ccc(Cl)c(Cl)c3)C2=O)cc1OCCN1CCCCC1,97% (active)
